# Source: PubChem BioAssay AID1851 (National Center for Advancing Translational Sciences (NCATS), 2009)
# Among all 16,000 compounds or so, about 4,000 (25%) were called active. Another 26% or so got no clear call; they are omitted. A selection follows. Unmarked numbers belong to inactive results. The call rests on the fitted dose curve; in most records, active means well fitted curve in the direction sought with a large enough effect; inconclusive means small, poorly fitted or top-dose-only effect, or effect the other way; inactive means no such curve, though single readings can be large or run the other way.
# Target: Cytochrome P450 2C9 (Homo sapiens) (UniProt P11712)
# Experiment: Cytochrome panel assay with activity outcomes
# Details: recombinant CYP, pro-luciferin dealkylation, luminescence, p450-cyp2c9; series mostly up to 57.1 µM
# On the % scale 0 is the no-effect control and ±100 the full control effect.
# Cytochrome P450 2C9 (Homo sapiens), sequence (P11712 whole entry, looked up): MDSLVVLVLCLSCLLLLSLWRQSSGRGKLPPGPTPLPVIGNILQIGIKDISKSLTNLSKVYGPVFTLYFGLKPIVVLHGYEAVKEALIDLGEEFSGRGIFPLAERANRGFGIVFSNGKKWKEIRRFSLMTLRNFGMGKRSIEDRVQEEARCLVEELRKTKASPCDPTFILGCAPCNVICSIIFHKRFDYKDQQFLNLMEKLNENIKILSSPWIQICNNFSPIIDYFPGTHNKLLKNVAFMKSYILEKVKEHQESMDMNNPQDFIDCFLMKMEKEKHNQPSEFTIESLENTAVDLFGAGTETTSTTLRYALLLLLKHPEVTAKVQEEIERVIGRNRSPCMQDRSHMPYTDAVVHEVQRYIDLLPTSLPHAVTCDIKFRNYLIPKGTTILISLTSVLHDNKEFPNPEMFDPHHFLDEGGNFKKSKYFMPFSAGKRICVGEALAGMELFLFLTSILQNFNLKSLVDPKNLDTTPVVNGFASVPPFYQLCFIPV
SMILES,AC50,"activity, negative = inhibition"
CC[C@@H](CS(=O)(=O)O)[N+](=O)[O-],–,5.26% [at 11.4 µM]
CC(=O)NCCNc1ncnc2ccc(-c3ccccc3C(F)(F)F)cc12,–,5.92% [at 2.29 µM]
Cc1noc(C)c1-c1nccc(N(C)Cc2ccco2)n1,–,10.6% [at 2.29 µM]
CCS(=O)(=O)N1CCC(C(=O)NCCCOC)CC1,inactive,–
O=C1CCCC=C1[C@@H](O)C1CCCCC1,–,14.2% [at 11.4 µM]
Cc1nc2cnc(Oc3cccc(Cl)c3)nc2n(C[C@H]2CCCO2)c1=O,inactive,–
Cc1cccc(NC(=O)Cn2c(=O)oc3ccccc32)c1,inactive,–
COc1cc2c3c(c1OC)C1(C=CC(=O)C=C1)CC3N(C(=O)c1ccccc1)CC2 (centres undefined),3.16 µM (active),–
Nc1nc2c(c(=O)[nH]1)CN(CCCN1CCOCC1)CN2,–,11% [at 11.4 µM]
COc1ccc(CC(=O)Nc2ccc(-c3noc(-c4cccc(OC)c4)n3)cc2)cc1,inactive,–
CC(CCc1ccccc1)NC(=O)/C=C/c1ccccc1 (centres undefined),7.08 µM (active),–
CCCCn1cnc2c(c(CC#N)nn2-c2ccccc2)c1=N,–,-11.5% [at 11.4 µM]
COCCCCC(=NOCCN)c1ccc(C(F)(F)F)cc1,3.98 µM (active),–
O=C(Nc1ccccc1[N+](=O)[O-])C1C(c2ccccc2)=C1c1ccccc1,6.31 µM (active),–
COc1ccccc1CNc1cc(-c2ccc(C(=O)N(C)C)cc2)ncn1,–,10% [at 2.29 µM]
CN1CCN(c2ccnc(-c3ccoc3)n2)CC1,–,4.59% [at 2.29 µM]
Cc1noc(C)c1-c1nc(N2CCN(C)CC2)c2ccccc2n1,–,1.84% [at 2.29 µM]
Cc1ccc(S(=O)(=O)NC(=O)CSc2nc3ccccc3s2)cc1,2.51 µM (active),–
Cc1ccc(NC(=O)c2ccc(NCC3CCCO3)c([N+](=O)[O-])c2)cc1Cl (centres undefined),1.12 µM (active),–
CS(=O)(=O)N1CCC2(CC1)CN(C(=O)Nc1ccccc1)C2,inactive,–
O=S(=O)(c1ccccc1)N1CCC2(CCCN(C(c3ccccc3)c3ccccc3)C2)CC1,inactive,–
CC(C)C(C(=O)O)N1C(=O)/C(=C/C=C/c2ccco2)SC1=S (centres undefined),6.31 µM (active),–
CN(CC(=O)O)Cc1c(O)c(Cl)cc(Cl)c1Cl,–,13.6% [at 11.4 µM]
Cc1ccccc1NC(=S)NN1CCN(C)CC1,inactive,–

SMILES,AC50,"activity, negative = inhibition"
CN1CCc2nc(N)nc(-c3nc(N)nc4c3CN(C)CC4)c2C1,–,5.01% [at 11.4 µM]
COC(=O)CNC(=O)CN1C(=O)N(c2ccc(Cl)cc2)C(N(O)C(=O)Nc2ccc(Cl)cc2)C1(C)C (centres undefined),14.1 µM (active),–
Cc1ccc(C(=O)NCCNC(=O)CN2CCOCC2)cc1,inactive,–
COCc1c(C(N)=O)nnn1-c1nonc1N,inactive,–
COc1ccccc1CC(=N)N1C[C@@H]2C(=O)CCC(c3ccccc3)(c3ccccc3)[C@@H]2C1,inactive,–
C#C[C@@]1(O)CC[C@@H]2[C@@H]3CCC4=CC(=O)CC[C@@H]4[C@H]3CC[C@]21CC,–,-23.8% [at 25.6 µM]
CC(=O)COc1ccc2c(C)c(C)c(=O)oc2c1,22.4 µM (active),–
CC(=O)c1cccc(NC(=O)Oc2ccccc2)c1,inactive,–
CNC(=O)c1sc(SC)cc1-c1ccc(Cl)cc1,5.62 µM (active),–
O=C(c1cccc(F)c1)N1CCC[C@@]2(CCN(Cc3nccs3)C2)C1,10 µM (active),–
CN(C)Cc1ccccc1-c1nccc(Nc2ccc(F)cc2)n1,–,6.01% [at 2.29 µM]
O=C(O)[C@H](Cc1ccc(O)c([N+](=O)[O-])c1)N1C(=O)c2ccccc2C1=O,–,0.788% [at 11.4 µM]
COc1ccc(CCC(C)NC2C3CC4CC(C3)CC2C4)cc1 (centres undefined),inactive,–
c1ccc(-c2noc(CSc3nnnn3C3CCCCC3)n2)cc1,3.55 µM (active),–
CN1[C@@H]2CC[C@H]1CC(OC(c1ccccc1)c1ccccc1)C2 (some centres undefined),inactive,–
O=C(CSCc1ccccc1Cl)NNC(=O)c1ccccc1,inactive,–
COc1cc(CNCc2cccs2)ccc1OCC(=O)NC(C)(C)C,inactive,–
CN(C)/C(CN1CCOCC1)=C1\N=C(c2ccccc2)OC1=O,17.8 µM (active),–
CC(=O)NCCNc1ncnc2ccc(-c3ccccc3C)cc12,–,-0.544% [at 2.29 µM]
CC(C)(C)NC[C@H](O)c1cc(O)cc(O)c1,inactive,–
CCCCNC(=O)CN1C(=O)NC2(CCCc3ccccc32)C1=O (centres undefined),2.24 µM (active),–
COc1ccccc1CN1CCCC2(CCN(C(=O)c3cccn3C)CC2)C1,inactive,–
COc1ccccc1NC(=O)N1CCC(c2nnc(SCC(N)=O)n2C)CC1,inactive,–
COc1c(Cl)cc(Cl)cc1CNCCNCC(C)O (centres undefined),inactive,–

SMILES,AC50,"activity, negative = inhibition"
Cc1ccc2c(c1)N(CCC(=O)NCc1cccnc1)C(=O)CO2,14.1 µM (active),–
COc1ccc(-c2cc(C(=O)Nc3nc4c(C)cccc4s3)c3ccccc3n2)cc1OC,2.51 µM (active),–
Cc1ccc(-n2nc3c(c2NC(=O)c2cccs2)CSC3)cc1,3.55 µM (active),–
CCCC[C@H]1C[C@@H]1[C@@H]1N(P(=O)(c2ccccc2)c2ccccc2)[C@](CO)(c2ccccc2)CC12CC2,15.8 µM (active),–
CN(C)Cc1ccccc1-c1nc(N(C)Cc2ccco2)c2ccccc2n1,–,11.9% [at 2.29 µM]
CN(C)C(=O)c1ccc(-c2ccc3ncnc(NCCN4CCOCC4)c3c2)cc1,–,1.81% [at 2.29 µM]
Cc1cc(N2CCN(C)CC2)n2nc(-c3ccc(Cl)cc3)nc2n1,–,6.91% [at 11.4 µM]
CO[C@H]1COC(=O)[C@@H](CCSC)NC(=O)C/C=C\[C@@H](C)[C@H](OC)COC(=O)[C@@H](OCc2ccccc2)/C=C\[C@@H]1C,–,19.4% [at 11.4 µM]
COC(=O)[C@@H]1O[C@@H](c2c(OC)c(OC)c(C)c(OC)c2OC)[C@H](C)[C@@H](O)[C@@H]1C,–,14.6% [at 11.4 µM]
CC(C)Cn1c(SCc2nc3ccccc3c(=O)[nH]2)nc2ccccc2c1=O,2 µM (active),–
Cc1c(O)c(=O)n(-c2ccccc2)n1C,inactive,–
CCCNS(=O)(=O)c1ccc(OCC(=O)OC)cc1,7.08 µM (active),–
COc1ccc(C(=O)NN)cc1COc1ccc(Br)cc1,8.91 µM (active),–
COc1cccc(-c2nc(NCCc3c[nH]c4ccc(OC)cc34)c3ccccc3n2)c1,0.794 µM (active),–
COc1ccc(-n2cccc2C=O)cc1OC,inactive,–
Cc1nc(N=Nc2cc(S(=O)(=O)O)ccc2S(=O)(=O)O)c(COP(=O)(O)O)c(C=O)c1O,inactive,–
Cc1ccc(-c2ccc(/C=N/N3C(=O)C4C5C=CC(C6CC56)C4C3=O)o2)c([N+](=O)[O-])c1 (centres undefined),5.01 µM (active),–
c1ccc2sc(SCCSc3nc4ccccc4s3)nc2c1,–,23.1% [at 11.4 µM]
C/C(CCN1CCCc2nc(C)c(C)cc21)=N\O[C@@H](C)CN1CCCCc2nc(C)c(C)cc21,–,-3.15% [at 11.4 µM]
COC(=O)C1=C(C)C(c2ccc(OC)cc2)NC(=S)N1 (centres undefined),15.8 µM (active),–
CN(C)C(=O)c1ccc(-c2cncnc2NCc2cccs2)cc1,–,-0.243% [at 2.29 µM]
C[C@](N)(COP(=O)(O)O)C(=O)O,inactive,–
Cc1nn(Cc2c(Cl)cccc2Cl)c(C)c1NC(=O)c1cnn2c(C(F)F)cc(-c3ccccc3)nc12,1.26 µM (active),–
O=C(O)CSc1nc2ccccc2[nH]1,–,-8.67% [at 11.4 µM]

SMILES,AC50,"activity, negative = inhibition"
CC(C)CNc1nc(N)[nH]c(=O)c1NC=O,–,-6.56% [at 11.4 µM]
CCOC(=O)[C@H](CCc1ccccc1)N[C@@H](C)C(=O)N1CCC[C@H]1C(=O)O,inactive,–
CCc1cccc2c3c([nH]c12)[C@@](CC)(CC(=O)O)OCC3,inactive,–
O=C(NCc1ccccc1)C12CN(Cc3ccccc3)CC1C(c1cccc([N+](=O)[O-])c1)=NO2 (centres undefined),7.94 µM (active),–
Cc1ccc(-[n+]2cc(=O)o[nH]2)cc1,–,2.87% [at 11.4 µM]
CC1=C/C(=C(/c2ccc(O)c(C)c2)c2ccccc2C(=O)O)C=CC1=O,0.01 µM (active),–
CC1(C)OC(=O)NC1=O,inactive,–
NCCNS(=O)(=O)c1ccc(N)cc1,–,-0.285% [at 11.4 µM]
Cc1ccc(S(=O)(=O)N=Nc2c(O)[nH]c3cc(O)c(C(=O)O)cc23)cc1,–,3.49% [at 11.4 µM]
CO[C@H]1COC(=O)C/C=C\[C@@H](C)COC(=O)[C@@H](C)NC(=O)C/C=C\[C@@H]1C,–,-12.1% [at 11.4 µM]
COc1cccc(Cn2c(=O)cnc3cncnc32)c1,31.6 µM (active),–
Oc1ccc(-c2[nH]ncc2-c2ccc(Cl)cc2)c(O)c1,0.794 µM (active),–
COC(=O)[C@@]1(Cc2ccc(F)cc2)[C@@H]2C(=CC(=O)[C@H]2CC(=O)C(=O)N2CCCC2)CN1C(=O)c1ccccc1,10 µM (active),–
Cc1noc(C)c1-c1nc(Nc2ccccc2)c2ccccc2n1,–,2.16% [at 2.29 µM]
N#Cc1cccc(-c2nc(NCCN3CCOCC3)c3ccccc3n2)c1,–,5.64% [at 2.29 µM]
O=C1Oc2ccccc2C(=O)/C1=C\N1C(=O)N/C(=C\c2ccccc2O)C1=O,1 µM (active),–
Cc1nc(SC(C(=O)c2ccccc2)c2ccccc2)n[nH]1 (centres undefined),4.47 µM (active),–
O=C(NCCc1ccccc1)C(=O)NCC1(c2ccccc2)CCCC1,inactive,–
O=C(NCCCN1CCCCCC1)[C@@H](c1ccccc1)C1CCCCC1,inactive,–
COC(=O)N1CCC2(CC1)CCN(c1ncccn1)CC2,inactive,–
CCn1c(CSCc2ccc(C)cc2)nnc1SCC(=O)NCc1ccccc1,15.8 µM (active),–
Cc1sc(NC(=O)/C=C/c2ccc(C(C)C)cc2)c(C#N)c1C,inactive,–
